Screens deposited in PubChem BioAssay by National Center for Advancing Translational Sciences (NCATS).
The list is not random: actives were taken first. Their share in the collection is about 6.2%.
MARV entry inh = inhibitors of Marburg virus binding or cell entry | 300,000 tested, 1.8% active | Potency, µM (titrated, usually from 37.8 µM), usual class: inhibitors | Marburg virus pseudotyped entry inhibition, cell reporter | AID 540276; calls by dose curve; tested in HEK293 cells
FMDV antiviral = foot and mouth disease virus antiviral activity. AID 1159524. Potency, µM (titrated, usually from 57.9 µM), actives largely listed as inhibitors. 410,000 tested, 1.2% active. FMDV antiviral cell-based qHTS; calls by dose curve; tested in HEK293T cells; also: read-out not given here; nearly all actives have a fitted effect of over 45% in size
HCMV inh = human cytomegalovirus inhibition; activity change, negative = inhibition, % at 57.5 µM; 410,000 tested, 4.5% active; AID 1259415; HFF cells, HCMV-luciferase reporter, 72 h; stronger effect = lower value; in the data active = activity change below about -60%; inconclusive = no clear call, values can overlap the other calls; inactive = above about -39%
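Screen run at 2 compound doses on HFFs infected with reporter HCMV, MOI 1 PFU/cell. Luciferase activity from cell lysates at 72 h post infection gave inhibition relative to buffer-only and Salinomycin wells.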
Lassa entry inh = blocks Lassa virus binding to or entry into cells; 300,000 tested, 1.2% active; Lassa virus pseudotype entry inhibition, cell reporter; Potency, µM (series often up to 37.9 µM), hits mostly inhibitors; calls by dose curve; tested in HEK293 cells; also: nearly all actives have a fitted effect of over 50% in size
Hits are given with their value; - = inactive; ? = inconclusive; . = not tested or not shown; + = active, no number; ! = not confirmed by another sample.

SMILES | MARV entry inh | FMDV antiviral | HCMV inh | Lassa entry inh
COc1cccc(C(=O)N2CCc3c(C(=O)NC(C)c4ccco4)c(OC)cc(=O)n3CC2)c1OC (stereo unspecified) | . | - | . | .
COCc1cc(CN2CCN(C)CC2)c(O)c2ncccc12 | ? | - | ? | ?
CC(NC1CCN(Cc2ccccc2)CC1)c1ccc(F)cc1 (stereo unspecified) | ? | - | - | ?
Cc1ccn2c(=O)nc(SCC(=O)c3ccccc3)nc2c1 | - | - | - | ?
Cc1cc(N2CCN(C(c3ccccc3)c3ccccc3)CC2)n2ncnc2n1 | - | ? | -97 | -
Cc1ccc(C(=O)NCc2ccc(N3CCN(C(=O)OC(C)(C)C)CC3)cc2)cc1 | - | ? | - | -
CC(C)C[C@H](NC(=O)c1[nH]cnc1C(=O)Nc1ccccc1)C(=O)OC(C)(C)C | . | - | -102 | .
COc1cccc(N2CCN(c3ncnc4c3c(-c3ccccc3)cn4-c3ccc(F)cc3)CC2)c1 | . | - | - | -
COc1cc2ccccc2cc1C(=O)N1CCN(c2nc3c(F)cc(F)cc3s2)CC1 | . | ? | - | -
Cc1ccccc1Nc1ccc(S(=O)(=O)N2CCOCC2)cc1[N+](=O)[O-] | - | - | - | ?
COc1ccc(NC(=O)CN(Cc2ccccc2)Cc2ccccc2)cc1S(N)(=O)=O | - | - | -62.3 | -
O=C(NN=Cc1ccccc1Cl)C(=O)Nc1cccc(C(F)(F)F)c1 | . | . | - | .
Cc1ccc(NC(=O)CSc2nc3nccnc3c(=O)n2CCc2c[nH]c3ccccc23)cc1C | . | - | - | -
Cc1cc(N[C@@H](CC(C)C)C(=O)O)nc(Cc2ccccc2)n1 | - | . | . | .
COc1ccc(-c2csc(N(CCCN(C)C)C(=O)c3ccc(Br)cc3)n2)cc1 | ? | - | -62 | ?
CC(C)CN(CC(C)C)CC(O)Cn1cc(/C=C/C(=O)c2ccccc2)c2ccccc21 (stereo unspecified) | - | - | - | ?
CCCOc1ccc(C(=O)NNC(=S)NC(=O)CC)cc1 | ? | - | -62.1 | 14.6µM
Oc1ccccc1N=Cc1c(O)ccc2ccccc12 | - | - | -69.9 | -
CN(CCOc1ccc(Cl)cc1)C(=O)c1cccc(S(=O)(=O)N2CCN(Cc3ccccc3)CC2)c1 | . | 10µM | ? | .
COc1cccc(C(=O)Nc2ccccc2C(=O)N2CCCC2)c1 | - | - | - | -
Cc1cc(N2CCN(C)CC2)nc2ccc(NC(=O)Nc3cccc(Cl)c3)cc12 | . | - | -99 | ?
CCOC(=O)N/N=C/c1c(C)c(C(=O)c2ccc(F)cc2)n2ccccc12 | - | - | ? | -
COc1ccccc1N1CCN(C(=O)CSc2nnc3n2C(C)(C)Cc2ccccc2-3)CC1 | ? | 16µM | -92 | ?
CCOC(=O)C1=C(CS(=O)(=O)c2ccc(Br)cc2)NC(=O)NC1c1ccccc1 (stereo unspecified) | - | - | - | -
O=C(NNC(=S)Nc1ccc(Cl)c(Cl)c1)c1ccccn1 | . | - | -82 | .
SMILES | MARV entry inh | FMDV antiviral | HCMV inh | Lassa entry inh
CC(=O)c1cccc(OCC(=O)c2cc(C)n(-c3cc(C)on3)c2C)c1 | - | 22µM | - | -
CSc1ccc(/C=C/c2nc3ccccc3n2S(=O)(=O)c2cccc(Cl)c2)cc1 | - | - | -65 | ?
CCOC(=O)c1ccc(CN(Cc2ccc(Cl)cc2Cl)S(=O)(=O)c2cccc(Cl)c2)cc1 | . | - | - | -
COC(=O)CC1C(C)(C)C(OC(C)=O)[C@@]2(O)C=C3C4CC(=O)OC(c5ccoc5)[C@]4(C)CCC3[C@@]1(C)C2=O (stereo partly specified) | . | - | . | .
CCCCN(CCCC)S(=O)(=O)c1ccc(NC(=O)c2cccs2)cc1 | 18µM | - | ? | ?
CCN1CCN(c2ccc(NC(=O)CCc3c(C)nc4c(-c5ccc(F)cc5)c(C)nn4c3C)cc2)CC1 | . | - | -60.2 | .
Cn1cnc([N+](=O)[O-])c1S(=O)(=O)Oc1ccc(Cl)cc1 | 11.2µM | 20µM | - | ?
O=C(CN(Cc1ccccc1)S(=O)(=O)c1ccc(Br)cc1)NCC1CCCO1 (stereo unspecified) | - | - | - | -
CC(=O)Nc1ccc(N(C(=O)Cc2c[nH]c3ccccc23)C(C(=O)NC2CCCCC2)c2ccco2)cc1 (stereo unspecified) | - | - | ? | 5.8µM
O=C(NCc1ccccc1)c1nc(-c2ccc(Cl)cc2)n2c1CCCCC2 | . | - | - | ?
CCc1cccc2c1Sc1ccccc1CC2N1CCNCC1 (stereo unspecified) | . | ? | -98 | .
CC(CCC(=O)OC[C@H]1O[C@H](C#Cc2ccccc2)C=C[C@H]1Oc1ccc(C)cc1)=NOC[C@@H](O)COCc1ccco1 | - | . | . | .
CCc1c(C)nc2c(-c3ccccc3)c(C)[nH]n2c1=O | ? | ? | - | -
CCCC(=O)NC(c1ccc(OC)cc1)c1ccc2cccnc2c1O (stereo unspecified) | ? | - | -99 | ?
CN(C(=O)c1sc2nc(N3CCOCC3)c3c(c2c1N)CCCC3)c1ccccc1 | ? | ? | ? | 3.5µM
CCN(CC)CCN1C(=O)C(O)=C(C(=O)c2ccco2)[C@@H]1c1ccccn1 | - | . | . | .
Cc1cccc(/C=C2/Sc3ccc(C(=O)NCCN4CCCC4)cc3NC2=O)c1 | . | - | ? | .
CCn1c(SCc2cccc(F)c2)nc2c(c1=O)SCC2 | - | ? | -60 | -
Fc1ccccc1Cn1c2[n+](c3ccc(C(F)(F)F)cc31)CCCCC2 | - | - | -67.6 | -
CN(C)c1nc2cc3c(cc2cc1CN(CC1CCCO1)C(=O)/C=C/c1cccs1)OCO3 (stereo unspecified) | . | - | . | .
COC(=O)Nc1cc(C)nc2ccccc12 | - | - | - | -
CCC(Oc1ccccc1)C(=O)Nc1ccccc1C(=O)N1CCCCC1 (stereo unspecified) | 11µM | ? | - | ?
CCSc1nc2c([nH]c3ccccc32)c(=O)n1-c1cccc(OC)c1 | . | - | -63.2 | ?
COc1ccc(S(=O)(=O)NC(=O)C2(C)CCN2C(=O)C2(c3ccccc3)CC2)cc1 (stereo unspecified) | . | - | - | .
O=C(NNC(=O)C(c1ccccc1)c1ccccc1)c1ccccn1 | 4.6µM | ? | -97 | ?
SMILES | MARV entry inh | FMDV antiviral | HCMV inh | Lassa entry inh
CC(C)(c1ccccc1)c1ccc(OCC(O)CNC2CCN(Cc3ccccc3)CC2)cc1 (stereo unspecified) | ? | ? | -113.5 | .
CC(=O)/C=C/c1ccc2ccccc2n1 | ? | ? | -83.7 | ?
Cc1c(Cl)cccc1NC(=S)NCc1ccccc1 | - | - | -78 | -
Cc1ccn(-c2n[nH]c(C)c2[N+](=O)[O-])n1 | ? | - | - | -
COc1ccc(N2CCN(C(=O)COc3ccc4ccccc4c3)CC2)cc1 | - | - | - | -
CCOC(=O)CC1C(=O)NCCN1C(=S)NC(=O)c1ccc(C)c(Br)c1 (stereo unspecified) | . | - | - | .
CC(O)(c1ccncc1)c1nc(-c2cccc(C(F)(F)F)c2)cs1 (stereo unspecified) | . | ? | -69 | .
Cc1cc(Br)c2nc(-c3ccc(Cl)cc3)c(Cc3cccc(Cl)c3)n2c1 | . | . | - | .
